# In PubChem BioAssay (NCI):
# The panel holds about 83,000 compounds, 20% with a hit somewhere; the sample as a whole holds those more often.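 Plates (96-well) were seeded with cells, treated with compound at one concentration, and incubated for 48 hours before percent growth was determined.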 Active and inactive are the calls of the source. The calls were made as follows: active = growth percent below 10; inactive = the rest.
# Tested on: MDA-MB-468 breast
# Experiment: NCI-60 one-dose screen, 48 h (100 = growth as untreated, 0 = no growth, -100 = all killed)
# Conditions: 10 µM unless noted
row,SMILES,growth
1,CN1CCN(c2ccc(/C=N/Nc3nc4ccccc4c(=O)n3-c3ccccc3)cc2)CC1,90.8% (inactive)
2,CCCCCCCCCCCCCCCCNC(=O)Nc1ccc(C)c(NC(=O)NCCCCCCCCCCCCCCCC)c1,101% (inactive)
3,CCCc1cc2cc(-n3nc(C)c4c3CC(C)(C)CC4=O)cc(NC3CCSCC3)c2c(=O)[nH]1,14.3% (inactive)
4,O=C(NC1CCOCC1)c1ccc2c(c1)CN(c1ncc(Cc3cccc(-n4cccn4)c3)s1)CC2,41.4% (inactive)
5,C#CCn1cc(C=C2C(=O)NC(=S)NC2=O)c2cc(Cl)ccc21,32.5% (inactive)
6,O=C(NCCNc1nccc(-c2c(-c3cccc(O)c3)nc3sccn23)n1)Nc1cc(C(F)(F)F)cc(C(F)(F)F)c1,57.8% (inactive)
7,CN(C)c1nc(N)c2nccnc2n1,115% (inactive)
8,CSc1nc(-c2ccco2)c2c(N)[nH]nc2n1,113% (inactive)
9,COc1ccc(C(=O)CSc2nccc(Nc3ccc(C(=O)O)cc3)n2)cc1,104% (inactive)
10,C[C@H](CCC(=O)NCc1ccc(C(=O)Nc2ccccc2N)cc1)[C@H]1CC[C@H]2[C@@H]3[C@@H](O)C[C@@H]4C[C@H](O)CC[C@]4(C)[C@H]3CC[C@]12C,71.2% (inactive)
11,CC(C)=CCc1cc2c(cc1O)C1=C(C(=O)C3=C(NCCS3(=O)=O)C1=O)C(C=C(C)C)O2 (stereo not drawn),-20.7% (active)
12,CC(=O)c1cccc(O)c1,110% (inactive)
13,COc1cc(-c2nn(-c3cccc(NC(=O)c4cccc(C(F)(F)F)c4)c3)cc2-c2ccncc2)ccc1Cl,-19.4% (active)
14,O=C(N=c1n(-c2ccccc2)nc2n1CCN2C1=NCCN1)c1ccc(Cl)cc1,50.3% (inactive)
15,FC(F)(F)c1ccc(-c2cnc(Cl)nc2N2CCC3(CC2)OCCO3)cc1,103% (inactive)
16,NC(N)=N/N=C/c1ccc(Br)cc1,8.33% (active)
17,CCN1CCOC1C(C)C (stereo not drawn),109% (inactive)

row,SMILES,growth
1,CN1CCN(Cc2ccc(NC(=O)c3cncc(C#Cc4cnc5cccnn45)c3)cc2C(F)(F)F)CC1,37.8% (inactive)
2,CCOC(=O)c1c(NC(=O)c2ccc(C(F)(F)F)cc2)sc2c3c(ccc12)OCN(C)C3,-76.9% (active)
3,Fc1ccc(C2CC(c3cccc(Nc4ccncc4)c3)=NN2c2cc(Cl)cc(Cl)c2)cc1 (stereo not drawn),37.6% (inactive)
4,CC(=O)Oc1ccc(N2C(=O)C(Cl)=C(Nc3cccc(C(F)(F)F)c3)C2=O)cc1,96.1% (inactive)
5,C/C(=C(/C)C1CC1CCN(C(=O)c1ccc([N+](=O)[O-])cc1)S(=O)(=O)c1ccc(C)cc1)C1CCCCC1 (stereo not drawn),82.5% (inactive)
6,COc1nc(/C=C\Nc2ccc3c(c2)OCCOCCOCCOCCO3)nc(OC)n1,108% (inactive)
7,O=C(CCc1nnc(-c2c(Cl)cccc2Cl)o1)c1nc2ccccc2[nH]1,-2.19% (active)
8,Nc1c2c(nc3ccc(Cl)cc13)CC(c1ccc(O)cc1)CC2=O (stereo not drawn),18% (inactive)
9,Cc1cc(CCNC=O)c(C)c2c1sc1ccccc12,71.4% (inactive)
10,COc1ccc(CCOc2cc3c(cc2OC)CCN(C(=O)NCc2cocn2)C3c2ccc(C)cc2C)cc1 (stereo not drawn),3.86% (active)
11,COc1ccc(-c2cc(-c3nnc(SCC(=O)Nc4ccc(/C(C)=N\O)cc4)o3)c3ccccc3n2)cc1,106% (inactive)
12,CCCCCCCCCCCC(=O)NC(C)(C)C(=O)N1CCCC1C(=O)NC(C)(C)C(=O)NC(C)(C)C(=O)N1CCCC1C(=O)NC(C)(C)C(=O)NC(C)(C)C(=O)N1CCCC1C(=O)NC(C)C(=O)NCCC(=O)NC(C)C(=O)NC(C)(C)C(=O)NC(C)(C)C(=O)NC(C)(C)C(=O)NCCC(=O)NC(C)(C)C(=O)NC(C)(C)C(=O)NC(C)(C)C(=O)NC(C)C(=O)NCCC(=O)O (stereo not drawn),-88.5% (active)
13,COc1cc2cc3c(nc2cc1OC)CCN3Cc1ccc(NC(=O)c2ccc(Cl)c(C(F)(F)F)c2)cc1,12.9% (inactive)
14,CON=C1C[C@]2(C[C@@H]3C[C@@H](C/C=C(\C)C[C@@H](C)/C=C/C=C4\CO[C@@H]5[C@H](O)C(C)=C[C@@H](C(=O)O3)[C@]45O)O2)O[C@H](/C(C)=C/C(C)C)[C@H]1C,49% (inactive)
15,CCN1C(=O)N(CC)C2C1NN=c1s/c(=C\c3ccc([N+](=O)[O-])cc3)c(=O)n12 (stereo not drawn),7.94% (active)
16,CCOc1ccc(N(C)c2ccc(/C=C/C3=[N+](C)c4ccccc4C3(C)C)cc2)cc1,6.26% (active)
